Our source for the growth values is PubChem BioAssay (NCI).

SMILES strings stand for the structures. About 83,000 compounds went through this panel and 20% of them were active in at least one assay; those are over-represented in the sample as a whole.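 In brief: 96-well plates, 48 h treatment, single concentration, percent growth endpoint.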 Unmarked numbers belong to inactive results. The source made the active and inactive calls. How the source made its calls: active means growth percent below 10; inactive means the rest.

The experiment has as its system HL-60(TB) leukemia. Put plainly: NCI-60 one-dose screen, 48 h (100 = growth as untreated, 0 = no growth, -100 = all killed). The settings on record: 10 µM unless noted.
Regarding `O=C(Nc1ccc(-n2ccc3c(NC(=O)c4ccccc4)nccc32)cc1)c1ccc(Cl)c(C(F)(F)F)c1`, the growth was 25.7%. With `Cc1ccc(C(=O)N2C/C(=C/c3ccc(F)cc3)C(=O)/C(=C/c3ccc(F)cc3)C2)cc1`, the growth is 81.6%. To `CC(C)C[C@H](NC(=O)/C=C/Cn1ccc2ccccc2c1=O)B(O)O` belongs 24.2%. In the case of `CCOC(CNCc1cc(C)c2[nH]c3ccccc3c2c1C)OCC`, the growth was 86%.

`CCNC(=O)C1CCCN1C(=O)C(CCCN=C(N)N)NC(=O)C(CC(C)C)NC(=O)C(CC(C)C)NC(=O)C(Cc1ccc(O)cc1)NC(=O)C(CO)NC(=O)C(Cc1c[nH]c2ccccc12)NC(=O)C(Cc1cnc[nH]1)NC(=O)C1CCC(=O)N1` (stereo not given): the growth was 113%.

With `c1ccc2c(c1)Nc1ccncc1S2`, the growth was 132%. To `CC(C)(C)CC(C)(C)NCc1cc(C(C)(C)C)cc(CNC(C)(C)CC(C)(C)C)c1O` belongs -33.8% (active). For the compound `COC(=O)/C(CCC=C(C)C)=C1\[C@@H](OC(C)=O)C[C@@]2(C)[C@H]1C[C@@H](O)[C@H]1[C@@]3(C)CC[C@H](NCCO)[C@@H](C)[C@@H]3CC[C@@]12C`, the growth was 96.4%.

`CN(C)CCCN1c2ccccc2CCc2ccc(Cl)cc21`: the growth is 80.2%. The result for `Cc1c(Cl)ccc2c(C(=O)Cl)cc(-c3ccccc3)nc12` reads 88.9%; that for `COC(=O)/C=C1/SC(=Nc2cccc(Cl)c2)N(CCc2c[nH]c3ccc(O)cc23)C1=O`, -11.4% (active); that for `C#COc1cccc(Nc2ncnc3cc(NC(=O)[C@@H](C)Cl)ccc23)c1`, 10.9% [6.25 µM]. Regarding `CCN(Cc1ccc(CN(CC)C(=O)C(Cl)(Cl)Cl)cc1)C(=O)C(Cl)(Cl)Cl`, the growth was 6.38% (active). The result for `CCOC(=O)c1cn2ncnc(Oc3ccc(NC(=O)NC4CC4)c(Cl)c3)c2c1C` reads 83.5%. To `O=C(NC1CCNCC1)c1[nH]ncc1NC(=O)c1c(Cl)cccc1Cl` belongs -31.8% (active); to `N#Cc1c(N2CCNCC2)nc2sc3cc(Cl)c(Cl)cc3n2c1=N`, 89%; to `CCn1cc(C(=O)O)c(=O)c2cc(F)c(N3CCN(S(=O)(=O)c4ccc(OC)c(OC)c4)CC3)cc21`, 91.3%. The result for `Cc1cc(C(=O)c2ccccc2)c(C)c2c1[nH]c1ccc(Cl)cc12` reads 1.08% (active); that for `C/C(=N\Nc1ccc2ccccc2n1)c1ccccn1`, -39% (active). As to `NC(=O)c1c(NC(=O)c2ccc(Cl)cc2)sc2c1CCC(=O)C2`, the growth is 48.6%. For the compound `CC1(C)C2CC=C(/C=N/NC(=O)C3CCC(=O)N3)C1C2` (stereo not given), the growth was 101%.

`COc1ccc(NC(=O)CSc2nnc(-c3cc(-c4ccc(S(N)(=O)=O)cc4)nc4ccccc34)n2-c2ccccc2)cc1`: the growth was 65.1%. `COc1cc(-c2cn(-c3ccc(Cl)c(Cl)c3)c(=O)[nH]2)cc(OC)c1OC`: the growth is 88.1%.

As for `CCN(CC)CCCNc1cccc2c(C)cc(OC)nc12`, the growth was 106%. To `N=C(N)c1ccc(-c2ccc(-c3ccc(Cl)c(Cl)c3)s2)cc1` belongs -32% (active).

Regarding `COc1cc(/C=N/NC(=O)CCN2c3ccccc3Sc3ccccc32)cc(OC)c1OC`, the growth is 77.9%. The result for `COc1cc(-c2nc(C(=O)Nc3ccc(C)cc3)nn2-c2ccc(F)c(F)c2)cc(OC)c1OC` reads 100%; that for `CC(C)=CC(=O)N[C@@H]1CC2CCC3C(CC[C@@]4(C)C3CC[C@@H]4C(C)N(C)C)[C@@]2(C)C[C@@H]1O` (stereo not given in full), -63.8% (active). Consider `CCCCCCCCCCCCCCCCCC[n+]1ccc2c(C)c3c(c(C)c2c1)c1cc(O)ccc1n3CC`, for which the growth was 30.2%.

`Cc1nn(-c2cc(NC3CCC(O)CC3)c3c(=O)[nH]c(CCC(F)(F)F)cc3c2)c2c1C(=O)CC(C)(C)C2` (stereo not given): the growth is 28%.

On to `C[C@@H]1CN(c2cnc(C(=O)Nc3cc(F)cc4cccnc34)cn2)C[C@H](C)N1`, for which the growth is 82.4%. With `COc1ccc(-c2nn(-c3cccc(Cl)c3)cc2-c2c(C#N)c(=O)n3[nH]c(-c4ccc(C)cc4)nc3c2C#N)cc1`, the growth is 61.7%. To `CC(C)(C)n1cc(-c2ccnc(NCCNS(=O)(=O)c3ccc(F)cc3)c2)c(-c2cccc(O)c2)n1` belongs 46.6%. As to `C=C(C)[C@@H]1CC[C@]2(C(=O)NC3CCCCC3)CC[C@]3(C)[C@H](CC[C@@H]4[C@@]5(C)CCCNC(C)(C)[C@@H]5CC[C@]43C)[C@@H]12`, the growth was 23.7%. Take `Cc1cc2c(cc1C)Nc1sc(NC(=O)CN3CCN(C)CC3)nc1C(=O)N2`: the growth is 83.3%. As to `COc1cc(-c2nc3occn3c2-c2ccnc(NCCCNS(=O)(=O)c3ccccc3)n2)ccc1F`, the growth was 39.6%. To `COc1ccc(OC)c2ncccc12` belongs 98.9%; to `CCCCSc1ccc2nc(-c3ccc(OCCCN=C(N)N)cc3)cn2c1`, 41.1%. To `COc1cc2nc(Cl)nc(Nc3cccc(C(=O)/C=C/c4ccccc4)c3)c2cc1OC` belongs 70.1%.

Take `COc1ccc(C2=C(CN)C(O)NC(=NCC(=O)c3ccc4ccccc4c3)N2)cc1` (stereo not given): the growth is 97.9%.
